Experimental data from PubChem BioAssay AID1863 (Southern Research Specialized Biocontainment Screening …, 2009).
Out of some 300,000 compounds screened, about 480 (0.16%) were called active.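 How the source made its calls: active means inhibition over 29.93%, a cutoff 3 SD above the screen mean, later confirmed by dose response; inconclusive means inhibition over 29.93% but no dose response follow-up; inactive means inhibition at most 29.93% or unconfirmed.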 Not all results are given here. Potency and affinity values are given separately.

assay: inhibitors of PhoP regulon expression, primary screen, Salmonella Typhimurium, GFP reporter (AID 1863);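 further: 0% = low Mg2+ inducing control and 100% = high Mg2+ repressing control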; settings: S. Typhimurium PhoP-regulated promoter GFP reporter, 4 h; at 50 µM; hits give high values

inhibition, inactive:
O=C(Nc1ccc(CN2CCOCC2)cc1)c1cccc(-c2cc3ccccc3oc2=O)c1 -5.22%
O=C1c2ccccc2NC(c2ccc(-c3cccc([N+](=O)[O-])c3)o2)N1O (configuration not stated) 43%
Cc1cc([N+](=O)[O-])ccc1-c1ccc(C2Nc3ccccc3C(=O)N2O)o1 (configuration not stated) -3.84%
O=C1c2ccccc2NC(c2ccco2)N1O (configuration not stated) 7.8%
O=C1c2ccccc2NC(c2ccc(Cl)cc2Cl)N1O (configuration not stated) 0.793%
O=C(N/N=C/c1ccccc1[N+](=O)[O-])c1ccc2c(c1)OCCO2 -4.47%
CCOC(=O)c1sc(=S)n(-c2ccc(C)cc2)c1SC -0.48%
Nc1nc(N2CCOCC2)nc2ccccc12 19.6%
Nc1nc(N2CCCCC2)nc2ccccc12 0.383%
O=C(N/N=C\c1cccc(Cl)c1)c1ccc(Cn2cc(Br)c([N+](=O)[O-])n2)o1 -28.5%
O=C(O)/C=C/c1ccccc1Oc1ccc(Cl)cc1Cl 1.78%
Nc1cc(C(=O)O)c(Oc2ccc(Cl)cc2Cl)cc1C(=O)O 9.23%
COc1ccc(N2CCN(C(=O)COc3cccc4ccccc34)CC2)cc1 4.64%
Cc1ccc(NCC(=O)N/N=C/c2ccc(C(=O)O)cc2)cc1 7.26%
CC(=O)N1CCOc2ccc(S(=O)(=O)N3CCC(C(=O)Nc4ccc(C)cc4)CC3)cc21 0.99%
O=C(Cn1nc(CNc2ccc(Cl)cc2)[n+]2c1CCCCC2)c1ccccc1 8.62%
COc1ccc(NCc2nn(CC(=O)c3ccc(Br)cc3)c3[n+]2CCCCC3)cc1 -2.79%
O=C(Cn1nc(CNc2ccc(Br)cc2)[n+]2c1CCCCC2)c1ccc([N+](=O)[O-])cc1 5.85%
O=C(Cn1nc(CNc2ccc(Cl)cc2)[n+]2c1CCCCC2)c1ccc(Cl)cc1 7.8%
O=C1Nc2ccccc2OCc2c1cccc2[N+](=O)[O-] -2.35%
O=C(O)C1CCC1C(=O)Nc1nc(-c2ccc(Cl)s2)cs1 (configuration not stated) -4.65%
CCC(=O)c1ccccc1OCCCCn1cncn1 4.32%
CN1CCN(C(=O)CSc2nnc(COc3ccc(Cl)cc3)o2)CC1 5.2%
CC(=O)Nc1cccc(NC(=O)CCNC(=O)c2ccccc2)c1 5.9%
Cc1nnc(SCc2ccc(CC(=O)O)cc2)o1 -9.32%
COc1ccc(C(=O)NCC(c2cccs2)N2CCc3ccccc32)cc1OC (configuration not stated) -7.86%
COC(=O)C1=C(C)NC2=C(C(=O)CC(C)(C)C2)C1c1cnn(C)c1C (configuration not stated) -3.34%
C/C(=N\Nc1nc2ccccc2[nH]1)c1ccc(C)o1 9.28%
C/C(=N\Nc1nc2ccccc2[nH]1)c1ccc(Cl)s1 31.6%
CN(C)S(=O)(=O)c1ccc(C(=O)NCc2ccccc2)cc1 5.29%
CC(C)CNC(=O)COC(=O)c1cccc(S(=O)(=O)NCC(F)(F)F)c1 0.22%
Cn1c(=O)c(C(=O)NNC(=O)c2ccccc2Cl)c(O)c2ccccc21 3.12%
